A selection: hits, their analogues and other compounds. The true share with any hit is near 5.7%.
NPSR antagonist = qHTS Assay for Antagonists of the Neuropeptide S Receptor: cAMP Signal Transduction; Q6W5P4; 1% of 220,000 active; Potency, µM (doses to about 38.3 µM), for inactives: at the highest dose activity change, negative = inhibition, usual class: inhibitors; CHO-NPSR cells, cAMP TR-FRET, antagonist mode; also: nearly all actives have a fitted effect of over 50% in size
Target sequence (Q6W5P4 whole entry, looked up): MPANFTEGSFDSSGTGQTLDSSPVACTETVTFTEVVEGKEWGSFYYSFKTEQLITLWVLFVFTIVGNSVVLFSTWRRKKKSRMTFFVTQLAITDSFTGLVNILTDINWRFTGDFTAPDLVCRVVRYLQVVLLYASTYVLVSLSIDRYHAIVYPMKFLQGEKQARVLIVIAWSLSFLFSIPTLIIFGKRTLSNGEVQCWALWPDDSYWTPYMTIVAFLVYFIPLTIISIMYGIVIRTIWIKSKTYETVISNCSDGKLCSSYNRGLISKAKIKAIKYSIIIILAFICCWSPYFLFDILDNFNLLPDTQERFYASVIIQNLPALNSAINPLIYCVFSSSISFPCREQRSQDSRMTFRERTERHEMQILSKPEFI
RORgamma inh = qHTS for inhibitors of ROR gamma transcriptional activity. Drosophila S2 Gal4-RORgamma UAS-luciferase reporter, 20 h. Nuclear receptor ROR-gamma (Mus musculus), P51450. 5.4% of 310,000 active. Potency, µM (titrated, usually from 53.6 µM), inactives show top-dose activity change, negative = inhibition, hits mostly inhibitors; also: nearly all actives have a fitted effect of over 60% in size
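Drosophila Schneider cells stably carrying a metallothionein-driven Gal4 DBD–ROR gamma fusion and a UAS-Photinus luciferase reporter were exposed to compound for 1 hr, then induced with copper sulfate (700 uM final) for 20 hr at ambient temperature before luminescence reading.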
B2AR arrestin = qHTS assay of beta-arrestin-biased ligands of beta2-adrenergic receptor; 0.02% of 330,000 active; Potency, µM (highest dose often 46.1 µM), for the others: at the highest dose activation, usual class: activators; beta-arrestin recruitment to beta2AR, cell-based reporter; Beta-2 adrenergic receptor (Homo sapiens), P07550;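 also: 0% = DMSO controls and full agonism = EC100 isoproterenol or metaproterenol; nearly all actives have a fitted effect of over 65% in size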
VP16 counter = VP16 counterscreen qHTS for inhibitors of ROR gamma transcriptional activity | Drosophila S2 Gal4-VP16 UAS-luciferase, luminescence, 20 h | 3.5% of 310,000 active | Potency, µM (highest dose often 53.6 µM), inactives show top-dose activity, negative = inhibition, most hits filed as inhibitors;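 also: Gal4-VP16 expression switched on by copper sulfate through the metallothionein promoter; nearly all actives have a fitted effect of over 50% in size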
* hit, by the source's call; ? = inconclusive; / = no result given; [ ] = remark or other dose. Calls follow the shape of the dose curve; as a rule, active = well fitted curve in the direction sought with a large enough effect; inconclusive = small, poorly fitted or top-dose-only effect, or another doubt; inactive = no such curve, though single readings can be large; an effect the other way counts as inactive or inconclusive. Unless noted, % is scaled to controls: 0 for no effect and ±100 for the full control effect; potency is read from the fitted curve at half-maximal effect.

SMILES | NPSR antagonist | RORgamma inh | B2AR arrestin | VP16 counter
O=C(/C=C/c1ccc(Cl)cc1)Nc1cc(S(=O)(=O)N2CCOCC2)ccc1N1CCOCC1 | / | / | 0% | /
COc1ccc(C(=O)CC(=O)C(=O)Nc2ccc([N+](=O)[O-])cc2C)cc1 | / | 5.6µM* | 0% | 11µM*
CCOc1cccc(C(=O)Nc2ccc(N3CCCC3)cc2)c1 | / | ? | -1% | -6%
CC(O)CN(C)C (stereo not drawn) | / | 14% | / | -3%
CCCCC1CCC(c2nc(-c3ccccn3)no2)CC1 (stereo not drawn) | -11%[46.1 µM] | ? | 0% | 13µM*
COc1ccccc1N1CCN(S(=O)(=O)c2c(C)[nH]c(=O)[nH]c2=O)CC1 | 1% | 1% | 0% | 4%
CCOC(=O)[C@H]1[C@H]2COc3cc(OC)ccc3[C@@H]2N2C(=O)N(c3ccc(Cl)cc3)C(=O)[C@@]12C | / | 20% | 0% | 5%
Cn1nccc1C(=O)Oc1ccc(/C=N/NC(=O)c2ccccc2O)cc1 | -12% | ? | 0% | ?
CCN(CC)CCOC(=O)c1cccnc1 | / | 23% | / | -15%
Cc1cc(C)c(S(=O)(=O)OC[C@H]2C=CC[C@@H](CCC[C@H]3O[C@H](C(=O)OC(C)C)CC[C@@H]3C)O2)c(C)c1 | / | -1% | / | 1%
COc1cccc(N2CCN(c3ncnc4c3[nH]c3ccccc34)CC2C)c1 (stereo not drawn) | 10µM* | ? | -1% | 14µM*
CCC(=O)Nc1cccc(-c2ccc(N3CCN(C)CC3)nn2)c1 | / | 14µM* | 0% | ?
O=S(=O)(c1ccc(NC(=S)Nc2ccccc2)cc1)N1CCOCC1 | 4% | ? | -1% | -7%
COC(=O)c1sc(N2C(=O)C(O)=C(C(=O)c3ccc(C)o3)C2c2ccc([N+](=O)[O-])cc2)nc1C (stereo not drawn) | / | ? | 0% | -1%
Cc1[nH]nc(-c2ccc(OCc3cnn(-c4ccccc4)c3)cc2O)c1Oc1ccccc1F | -20%[46.1 µM] | 6.3µM* | 0% | 10µM*
CC(C)Oc1ccc(/C=N/NC(N)=S)cc1 | -37% | 5µM* | 16µM* | 2.8µM*
Cc1ccccc1NC(=O)c1nc(S(C)(=O)=O)ncc1Cl | / | 6.3µM* | 0% | 3.2µM*
O=C(N/N=C/c1ccc(Br)o1)c1ccc2c(c1)OCCO2 | -34% | 11µM* | -1% | ?
Cc1cccc(/C=C/C(=O)c2cc(Br)ccc(=O)c2O)c1 | 10µM* | -31% | 0% | ?
CSC(=S)N/N=C(\C)c1ccccc1 | -20% | 0.45µM* | -1% | 4.5µM*
COc1ccc(-c2nsc3c(N4CCCCC4)ncnc23)cc1 | -2%[46.1 µM] | 1.1µM* | 0% | ?
COc1ccc(-c2nsc3c(N4CCCCC4C)ncnc23)cc1 (stereo not drawn) | -27% | 0.28µM* | 0% | ?
N#C/C(=C\c1ccccc1O)C(=O)Nc1ccccn1 | / | 7% | 0% | -15%
CCC1(CC)Cc2ccccc2-c2nc(NN)[nH]c(=O)c21 | -4% | 10µM* | -1% | 16µM*
COc1ccc(CNc2cc(C)ccc2C)c(OC)c1OC | -16%[46.1 µM] | -21% | 0% | -11%[0.365 µM]
SMILES | NPSR antagonist | RORgamma inh | B2AR arrestin | VP16 counter
O=c1cc(-c2ccccc2Cl)oc2c(NS(=O)(=O)c3cc(Cl)cc(Cl)c3O)ccc(O)c12 | -35% | ? | -3% | 5µM*
Cn1c(SCC(=O)N/N=C/c2ccc([N+](=O)[O-])s2)nnc1-c1ccccc1 | ? | 11µM* | ? | 20µM*
CCOC(=O)N1CCN(C(=O)c2cc(COc3ccc4ncccc4c3)on2)CC1 | 11% | ? | 0% | 7.1µM*
CC(C)c1ccccc1NC(=O)COC(=O)CCN1C(=O)/C(=C\C=C\c2ccccc2)SC1=S | -23% | 2.5µM* | -1% | 4µM*
C[C@]12CCC(=O)C=C1CC[C@@H]1[C@H]2[C@@H](O)C[C@@]2(C)[C@H]1CC[C@]2(O)C(=O)CO | / | -8%[10 µM] | / | -5%
CN(C)c1ccc(/C=N/NC(=O)c2ccccc2O)o1 | -9% | -24% | -1% | 2%
Cc1ccc(C(=O)OC(C)CN2C(C)CCCC2C)cc1 (stereo not drawn) | / | -3% | 0% | -9%
NC(=S)N=Nc1c(O)[nH]c2ccc(F)cc12 | -13% | 4.5µM* | 0% | ?
COc1ccc(C2CC(=O)N(CC(=O)NCC3CCCO3)c3ccccc3S2)cc1OC (stereo not drawn) | 14% | 12% | 0% | 10%
CC(C)Cn1c(-c2ccc(Br)o2)n[nH]c1=S | -7% | 6.3µM* | 0% | ?
CC1CC(C)(C)CC2(C1)NC(=O)N(CC(=O)Nc1cc([N+](=O)[O-])ccc1F)C2=O (stereo not drawn) | / | / | 0% | /
CCCn1nc(C(=O)NCc2ccc3c(c2)OCO3)c2ccccc2c1=O | -16% | 22% | 0% | -7%
S=C(NCc1ccccc1)NCc1ccc(Cl)cc1 | / | ? | 0% | ?
CN(Cc1ccccc1)C(=S)NC(=O)c1ccccc1 | -8% | 1µM* | 0% | 2.8µM*
COc1cc(Br)c(/C=C/c2ccc3cccc(O)c3n2)cc1OC | / | 2.8µM* | 5% | 3.2µM*
Cc1cccc(-n2ncc3c2CCCC3NC(=O)C2(C(N)=O)CC2)c1C (stereo not drawn) | / | ? | 0% | 7.9µM*
COc1cc2[nH]c(=S)nc(NCCc3ccc(S(N)(=O)=O)cc3)c2cc1OC | -15% | 0% | 0% | -13%
CCOC(=O)N1CCN(C(=O)CCCn2c(=S)[nH]c3ccccc3c2=O)CC1 | -6%[46.1 µM] | -3% | / | -13%
NC(=NC1C2CC3CC(C2)CC1C3)Nc1ccc(I)cc1 (stereo not drawn) | / | -6% | / | -4%
O=[N+]([O-])c1ccc(Cl)c(/C=N/n2c(COc3ccccc3)n[nH]c2=S)c1 | -7% | ? | 5% | -2%
CCCn1c(SC(C(=O)Nc2cc(C)ccc2OC)c2ccccc2)nc2ccccc2c1=O (stereo not drawn) | -30% | 20µM* | 0% | ?
Cc1noc(C)c1C(=O)N1CCC2(CCCN(C(=O)Nc3cccc(F)c3)C2)CC1 | / | 9% | / | 7%
Cc1ccc(N(C)S(=O)(=O)c2ccc(C)cc2)cc1 | -6%[46.1 µM] | -8% | 0% | 5%
Cc1cccc(C(=O)Nc2nnc(-c3ccco3)o2)c1 | 10% | 0.5µM* | 0% | 0.63µM*
Cc1cccc(NC(=O)c2ccc(S(=O)(=O)NCc3cccnc3)cc2)c1 | / | 25% | 0% | 6%
N/C(=N\OC(=O)COc1ccc(Cl)cc1Cl)c1ccccn1 | 2% | 10µM* | 0% | ?
CC(=O)c1ccccc1NC(=O)c1cc(S(=O)(=O)N2CCOCC2)ccc1N1CCCC1 | / | / | 0% | /
CSc1ccc(C(=O)NC2CCSc3ccccc32)cc1 (stereo not drawn) | / | -10% | 0% | -3%
CCc1cccc(CC)c1NC(=O)CSc1nnc(C2CC2)n1C | / | -4% | 3% | -1%
Cc1cccc(CCNCc2c(C(=O)O)c(C)n(-c3ccccc3)c2C)c1 | / | -8% | 0% | 1%

Assay outcomes from PubChem BioAssay.
